In assay [1] the target is Sentrin-specific protease 8 (Homo sapiens) (UniProt Q96LD8). Briefly: SENP8 protease inhibitors, retest, confirmation, biochemical, luminescence, single concentration (AID 488912;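 active means mean inhibition across replicates above about 50%, limit read from the data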). Conditions: Recombinant SENP8, Z-RLRGG-aminoluciferin luminescence, 60 min; at 12.5 µM; stronger effect = higher value.
For assay [2], the target named is Sentrin-specific protease 6 (Homo sapiens) (UniProt Q9GZR1). Put plainly: SENP6 protease inhibitors, confirmation, biochemical, luminescence, single concentration (AID 488915). As to conditions: recombinant SENP6, Z-RLRGG-aminoluciferin luminescence; at 12.5 µM; stronger effect = higher value.
Sequence of Sentrin-specific protease 6 (Homo sapiens) (Q9GZR1 628-1112 limits assumed): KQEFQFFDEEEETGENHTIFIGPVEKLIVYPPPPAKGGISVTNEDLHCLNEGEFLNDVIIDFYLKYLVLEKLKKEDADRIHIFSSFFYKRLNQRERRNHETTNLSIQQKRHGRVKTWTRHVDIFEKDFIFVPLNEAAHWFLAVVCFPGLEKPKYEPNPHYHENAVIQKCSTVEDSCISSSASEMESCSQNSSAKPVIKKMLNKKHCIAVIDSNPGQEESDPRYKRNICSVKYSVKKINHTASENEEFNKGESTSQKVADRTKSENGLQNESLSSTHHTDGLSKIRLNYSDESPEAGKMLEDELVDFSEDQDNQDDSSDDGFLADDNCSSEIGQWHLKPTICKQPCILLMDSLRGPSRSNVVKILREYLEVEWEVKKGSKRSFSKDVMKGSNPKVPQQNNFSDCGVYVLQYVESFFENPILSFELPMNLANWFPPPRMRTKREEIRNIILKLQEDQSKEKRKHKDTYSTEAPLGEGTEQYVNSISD
For assay [3], the target named is Sentrin-specific protease 7 (Homo sapiens) (UniProt Q9BQF6). Briefly: SENP7 protease inhibitors, retest, confirmation, biochemical, luminescence, single concentration (AID 488917). Conditions: recombinant SENP7, Z-RLRGG-aminoluciferin luminescence, 40 min; at 12.5 µM; stronger effect = higher value.
Sequence of Sentrin-specific protease 7 (Homo sapiens) (Q9BQF6 706-1050 limits assumed): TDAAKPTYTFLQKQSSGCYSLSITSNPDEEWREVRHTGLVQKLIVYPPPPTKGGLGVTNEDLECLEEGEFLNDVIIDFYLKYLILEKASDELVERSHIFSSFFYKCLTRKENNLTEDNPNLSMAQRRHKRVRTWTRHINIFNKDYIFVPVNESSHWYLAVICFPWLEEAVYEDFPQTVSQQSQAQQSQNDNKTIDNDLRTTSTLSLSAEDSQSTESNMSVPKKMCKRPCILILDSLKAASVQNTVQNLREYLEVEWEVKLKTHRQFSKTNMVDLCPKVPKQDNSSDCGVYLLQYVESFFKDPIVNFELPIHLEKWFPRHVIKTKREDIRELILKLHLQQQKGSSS
Assay [4] concerns the target Caspase-3 (Homo sapiens) (UniProt P42574). Briefly: caspase-3 protease inhibitors, confirmation, selectivity assay for SENP inhibitor project, biochemical, single concentration (AID 488918;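 active means mean inhibition above about 50%, limit read from the data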;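 further: plate controls were enzyme with DMSO for no effect and wells without caspase-3 for full effect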). As to conditions: purified caspase-3, Z-DEVD-aminoluciferin luminescence, 60 min; at 12.5 µM; stronger effect = higher value.
Assay [5] in a line: luciferase luminescence interference by compounds, confirmation, artefact control for SENP inhibitor project, biochemical, single concentration, SENP8 reaction pre-completed (AID 488919;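 active means mean inhibition above about 50% when retested at one dose, limit read from the data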;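 further: plate controls were DMSO wells with completed reaction for no effect and substrate without enzyme for full effect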). As to conditions: Pre-incubated SENP8/Z-RLRGG-aminoluciferin, at 12.5 µM, stronger effect = higher value.

This passage reports inhibition results from PubChem BioAssay.

Some of the results follow. Values without a mark were called inactive. Activity calls are given as the source filed them.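 How the source made its calls, unless noted: active means mean inhibition above about 50% in the one-dose retest (limit read from the data); inactive means the rest.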

Sequence of Sentrin-specific protease 8 (Homo sapiens) (Q96LD8 whole entry, looked up): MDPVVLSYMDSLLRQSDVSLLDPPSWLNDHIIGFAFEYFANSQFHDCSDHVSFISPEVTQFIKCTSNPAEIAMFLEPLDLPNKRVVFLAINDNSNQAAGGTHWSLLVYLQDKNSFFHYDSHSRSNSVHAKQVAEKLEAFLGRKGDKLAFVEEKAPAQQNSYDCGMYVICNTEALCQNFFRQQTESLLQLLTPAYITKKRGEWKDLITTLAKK
Sequence of Caspase-3 (Homo sapiens) (P42574 28-227 limits assumed): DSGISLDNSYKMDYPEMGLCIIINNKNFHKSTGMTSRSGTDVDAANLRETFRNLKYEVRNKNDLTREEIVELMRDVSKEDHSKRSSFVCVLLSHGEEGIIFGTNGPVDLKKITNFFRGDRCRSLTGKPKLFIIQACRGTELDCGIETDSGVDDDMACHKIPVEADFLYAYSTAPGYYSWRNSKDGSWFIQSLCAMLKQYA

Usually inhibition stands for the change of the read-out against control, counted positive when it falls. As to `O=C(Nc1ccccc1C(=O)Nc1ccncc1)c1ccc([N+](=O)[O-])cc1`, the inhibition in assay [1] is 47.2%; in assay [2], 57.2% (active); in assay [3], 85.4% (active); in assay [4], 65.1% (active); in assay [5], 10.6%.

On to `COc1ccc(C(=O)Nc2ccccc2C(=O)N/N=C/c2ccccc2OC)cc1`, for which the inhibition is 4% in assay [1]; 43.4% in assay [2]; 52.6% (active) in assay [3]; 83.9% (active) in assay [4]; 15.2% in assay [5].

Take `O=C(Nc1ccccc1Cl)Nc1cccc2cccnc12`: the inhibition in assay [1] is 35.6%; in assay [2], 37.2%; in assay [3], 75.2% (active); in assay [4], 25.9%; in assay [5], 32.6%.

As for `O=C(Nc1ccc(NC(=O)c2ccco2)c(Cl)c1)c1cccc([N+](=O)[O-])c1`, the inhibition is 8.7% in assay [1]; 6.1% in assay [2]; -6.7% in assay [3]; -0.7% in assay [4]; -0.2% in assay [5].

On to `CC(C)N(C(=O)Cn1cc(SCC(=O)N2CCCC2)c2ccccc21)C(C)C`, for which the inhibition in assay [1] was -29.2%; in assay [2], -18.1%; in assay [3], -8.3%; in assay [4], -6.3%; in assay [5], -6.7%.

As to `O=C(N/N=C/c1cccnc1)c1cc2ccccc2cc1O`, the inhibition in assay [1] is 25.3%; in assay [2] it was 22.6%; in assay [3], 72.3% (active); in assay [4] it was 61.6% (active); in assay [5], 53.8% (active).

`O=C(Nc1nc2ccc([N+](=O)[O-])cc2s1)c1ccncc1`: the inhibition was 16% in assay [1]; 17.5% in assay [2]; 15.1% in assay [3]; 7.6% in assay [4]; 15.8% in assay [5].

`CCC(=O)NC(Nc1cc(C)ccn1)(C(F)(F)F)C(F)(F)F`: the inhibition is -4.5% in assay [1]; -2.4% in assay [2]; -0.5% in assay [3]; 8.4% in assay [4]; 4.2% in assay [5].

Turning to `C1=C(CCNc2ncnc3c2cnn3-c2ccccc2)CCCC1`, the inhibition in assay [1] is 2%; in assay [2], 22%; in assay [3], -1.5%; in assay [4], 39.5%; in assay [5], -4.4%.

Take `c1ccc(-c2noc(-c3cccs3)n2)nc1`: the inhibition was 90% (active) in assay [1]; 91.3% (active) in assay [2]; 98.9% (active) in assay [3]; 95.4% (active) in assay [4]; 90.1% (active) in assay [5].

Turning to `CCc1ccc(C(=O)COC(=O)c2ccco2)cc1`, the inhibition in assay [1] was 62.7% (active); in assay [2], 62% (active); in assay [3], 83.3% (active); in assay [4] it was 74.5% (active); in assay [5], 68% (active).

With `O=C(c1ccc(CSc2ccccc2)cc1)N1CCCCCC1`, the inhibition was 57.5% (active) in assay [1]; 57% (active) in assay [2]; 80% (active) in assay [3]; 54.3% (active) in assay [4]; 65.5% (active) in assay [5].

Turning to `O=C(O)/C=C/C(=O)NNc1ccc([N+](=O)[O-])cc1`, the inhibition was 67.5% (active) in assay [1]; 65.4% (active) in assay [2]; 92.5% (active) in assay [3]; 88.6% (active) in assay [4]; 79.3% (active) in assay [5].

Regarding `Cc1[nH]n(C(N)=S)c(=O)c1N=Nc1ccc(Cl)cc1Cl`, the inhibition was 81.4% (active) in assay [1]; 89.8% (active) in assay [2]; 93.3% (active) in assay [3]; 85.3% (active) in assay [4]; 38.9% in assay [5].

Turning to `CC1=CC(=C(C#N)c2nc3ccccc3s2)C=C(C)N1c1ccc(F)cc1F`, the inhibition was 12.4% in assay [1]; 19% in assay [2]; -0.4% in assay [3]; -3.2% in assay [4]; -9.8% in assay [5].

As for `CCC(=O)Nc1ccc(C(=O)Nc2cccc(OC)c2)cc1`, the inhibition in assay [1] was 42.4%; in assay [2], 39%; in assay [3], 71.9% (active); in assay [4] it was 69.1% (active); in assay [5] it was 52.9% (active).

For the compound `O=C(Nc1ccc2c(c1)CCC2)c1cccc(S(=O)(=O)Nc2ccccc2Cl)c1`, the inhibition in assay [1] was 44%; in assay [2], 40.3%; in assay [3], 50.8% (active); in assay [4], 13.2%; in assay [5] it was 4.6%.

Consider `COc1ccc(C(=O)Nc2ccc(F)cc2F)cc1`, for which the inhibition is -4.2% in assay [1]; 60.2% (active) in assay [2]; 87.6% (active) in assay [3]; 87.1% (active) in assay [4]; 67.9% (active) in assay [5].

Consider `C=CCNC(=S)N1CCN(CCN=Cc2c(C)[nH]n(-c3ccc([N+](=O)[O-])cc3)c2=O)CC1`, for which the inhibition in assay [1] was 0.7%; in assay [2], 21.1%; in assay [3], 28%; in assay [4], 56.6% (active); in assay [5], 16.9%.

For the compound `O=C(Nc1ccc(C2CC2(Cl)Cl)cc1)c1cccc([N+](=O)[O-])c1` (stereo not given), the inhibition in assay [1] was 57.6% (active); in assay [2], 60.1% (active); in assay [3], 87.5% (active); in assay [4] it was 36.1%; in assay [5], 29.5%.

Take `O=c1[nH]c(/C=C/c2cccc(Br)c2)nc2ccccc12`: the inhibition in assay [1] is 2.7%; in assay [2], 1.4%; in assay [3], 12.3%; in assay [4] it was 17.6%; in assay [5] it was 1%.

For the compound `O=C(Cn1ccc([N+](=O)[O-])n1)NCc1cccs1`, the inhibition is -12.3% in assay [1]; -5.9% in assay [2]; -4.5% in assay [3]; -1.1% in assay [4]; -8.7% in assay [5].

`C/C(=N\NC(=O)c1ccoc1C)c1ccccc1O`: the inhibition in assay [1] is 38.5%; in assay [2] it was 36.8%; in assay [3], 80.7% (active); in assay [4], 77.3% (active); in assay [5], 63% (active).

As for `COc1ccc(C(=O)Nc2ccc3c(c2)OCO3)cc1OC`, the inhibition was 8.9% in assay [1]; 77.3% (active) in assay [2]; 93.5% (active) in assay [3]; 91.3% (active) in assay [4]; 77.4% (active) in assay [5].

With `O=C(Nc1sc2c(c1C(=O)O)CCC2)c1ccccc1F`, the inhibition in assay [1] was 94.5% (active); in assay [2] it was 96.2% (active); in assay [3], 102% (active); in assay [4], 96.3% (active); in assay [5] it was 94.5% (active).
